Source: PubChem BioAssay AID485284 (NMMLSC, 2010)
Potency and affinity values are given separately.

Assay: loss of vesicle association with mouse CD8+ T cells – mouse 2C CD8+ T cells, flow cytometry, dose response (AID 485284);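 also: drosophila derived vesicles carrying Ld MHC with QL9 peptide plus B7-1 and ICAM-1; vesicle binding seen as anti-B7-1 PE fluorescence on CD8 gated cells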
Conditions: 2C mouse CD8+ T cell-exosome binding; at 45 µM (top of the series)

Q: Which binding remaining, % of control does the source give for `O=C(COC(=O)C1(c2cccc(F)c2)CCCC1)NCc1ccc2c(c1)OCO2` here?
A: 72.1%

Q: With `C[N+]1(C)CC2([N+](=O)[O-])CC=C(Oc3ccccc3)C([N+](=O)[O-])(C2)C1` (centres undefined) as the compound, how does the binding remaining, % of control read?
A: 24.8%

Q: For `C=CCNC(=S)Nc1sc2c(c1C(N)=O)CCCC2`, which binding remaining, % of control is on record?
A: 163%

Q: For `O=C(Cc1cccs1)Nc1cc(S(=O)(=O)N2CCCCC2)ccc1Cl`, which binding remaining, % of control is on record?
A: 121%

Q: For `COc1ccc(C(O)c2coc3ccc(O)c(CN(C)C)c23)cc1` (centres undefined), which binding remaining, % of control is on record?
A: 113%

Q: For `CC1CCCN(CC(=O)NC(=O)NC2CCCCC2)C1` (centres undefined), which binding remaining, % of control is on record?
A: 109%

Q: Which binding remaining, % of control does the source give for `COc1ccc([C@H]2CC(=O)C=C(c3c(C)cc(C)cc3C)C2)cc1` here?
A: 56.3%

Q: With `CCC(C)S(=O)(=O)c1snnc1C` (centres undefined) as the compound, how does the binding remaining, % of control read?
A: 164%

Q: For `COc1ccc(OC)c(NC(=O)CCN2CCCCC2)c1`, which binding remaining, % of control is on record?
A: 220%

Q: Which binding remaining, % of control does the source give for `O=C(NCc1cccnc1)C(=O)NCC(c1ccco1)N1CCN(c2ccccc2)CC1` (centres undefined) here?
A: 110%

Q: For `O=C(Oc1ccc(C(=S)N2CCOCC2)cc1)c1ccc(F)cc1`, which binding remaining, % of control is on record?
A: 63.3%

Q: Which binding remaining, % of control does the source give for `CCCNC(=O)c1nc2ncc(Br)cn2n1` here?
A: 153%

Q: For `CC1CCC(NC(=O)CN2C(=O)NC3(CCCCCC3)C2=O)CC1` (centres undefined), which binding remaining, % of control is on record?
A: 101%

Q: Which binding remaining, % of control does the source give for `COc1ccc(-c2cc(CNS(=O)(=O)c3ccc(NC(C)=O)cc3)on2)cc1` here?
A: 101%

Q: For `CC(=O)Nc1ccc(S(=O)(=O)NC2CCSc3ccccc32)cc1` (centres undefined), which binding remaining, % of control is on record?
A: 273%

Q: For `COc1ccc(CNC(=O)COC(=O)CCN2C(=O)C3CC=CCC3C2=O)cc1OC` (centres undefined), which binding remaining, % of control is on record?
A: 190%

Q: With `O=C(/C=C/c1ccc(Br)cc1)c1ccc(NC(=O)c2ccco2)cc1` as the compound, how does the binding remaining, % of control read?
A: 98.2%

Q: Which binding remaining, % of control does the source give for `CCCNC(=O)CN1CCN(S(=O)(=O)c2ccc(Br)s2)CC1` here?
A: 100%

Q: With `CCOC(=O)N1CCC(=NNc2ncc(C(F)(F)F)cc2Cl)CC1` as the compound, how does the binding remaining, % of control read?
A: 24.2%

Q: For `CCSc1nnc(NC(=O)c2ccc(F)c(S(=O)(=O)N3CCOCC3)c2)s1`, which binding remaining, % of control is on record?
A: 127%

Q: With `CC(C)(C)Nc1nc2nonc2nc1NC(C)(C)C` as the compound, how does the binding remaining, % of control read?
A: 147%

Q: Which binding remaining, % of control does the source give for `CCCCN(C(=O)COC(=O)c1ccc(C=O)cc1)c1c(N)n(CCC)c(=O)[nH]c1=O` here?
A: 50.1%

Q: With `O=C(Cc1ccc(S(=O)(=O)N2CCOCC2)s1)Nc1ccc(S(=O)(=O)N2CCCCC2)cc1` as the compound, how does the binding remaining, % of control read?
A: 72.7%

Q: For `Cc1cc(N2CCN(C)CC2)nc2ccc(NC(=S)N3CCC4(CC3)OCCO4)cc12`, which binding remaining, % of control is on record?
A: 147%

Q: For `CCCc1cc(=O)[nH]c(SCC(=O)N2c3ccccc3CC2C)n1` (centres undefined), which binding remaining, % of control is on record?
A: 126%

Q: Which binding remaining, % of control does the source give for `c1ccc(COc2ccc(OCCN3CCCCC3)cc2)cc1` here?
A: 112%

Q: With `Cc1cccc(C(=O)OCC(=O)NN2C(=O)NC3(CCC(C)CC3)C2=O)c1O` (centres undefined) as the compound, how does the binding remaining, % of control read?
A: 209%

Q: For `Cc1noc(C)c1C(=O)OC(C)C(=O)N1CCc2ccccc21` (centres undefined), which binding remaining, % of control is on record?
A: 96.2%

Q: For `COc1ccc(NC(=O)Nc2c(O)ccc3ccccc23)cc1`, which binding remaining, % of control is on record?
A: 76.2%

Q: With `COc1ccccc1NS(=O)(=O)c1cc(NC(=O)CNC(=O)c2cc(C)cc(C)c2)ccc1C` as the compound, how does the binding remaining, % of control read?
A: 40.9%

Q: Which binding remaining, % of control does the source give for `CCN1CCN(c2ccc(S(=O)(=O)N3CCOCC3)cc2NC(=O)/C=C/c2ccc(C)cc2)CC1` here?
A: 98.1%

Q: Which binding remaining, % of control does the source give for `CCN(CC)C(=O)N1CCN(S(=O)(=O)c2ccc(C)cc2)CC1` here?
A: 112%

Q: With `CCOC(=O)C1CCCN(c2cc(=O)n(-c3ccccc3Cl)c(=O)[nH]2)C1` (centres undefined) as the compound, how does the binding remaining, % of control read?
A: 87.9%

Q: With `Cc1c(C(=O)NCCSCc2c(F)cccc2Cl)cnn1-c1ccc(Cl)cc1` as the compound, how does the binding remaining, % of control read?
A: 144%
